Results: the supplement of paper PMC6555819

Assays:
Assay in all cases: PBM binding z-score (relative to random genomic background probes); higher = stronger binding; sequences stand for … in GC…GCGATTGACAGCGTAGAATGAAGG
[1] = tested on: RARb homodimer (NR concentration 270 nM)
How it was run: (§1)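 For binding z-scores, the reference was random background probes on custom Agilent 4×180K protein-binding microarrays. These arrays were incubated 1 h with ligand-free nuclear receptor dimers in PBS pH 7.4, 2% milk, 0.02% Triton X-100, 1 mM DTT, 0.2 mg/mL BSA and 0.4 mg/ml salmon testes DNA. Fluorescence was scanned after antibody detection of each partner (one per run) and regression-normalized.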

[2] = tested on: RARg:RXRa (NR concentration 270 nM, RXRa partner concentration 90 nM)
How it was run: as §1

[3] = tested on: RARg homodimer (NR concentration 270 nM)
How it was run: as §1

[4] = tested on: RXRa DBDmut IVT, anti-RXR (DBD mutation: RXRa K156A/R161A, NR concentration 90 nM)
How it was run: as §1

[5] = tested on: RXRa homodimer (NR concentration 180 nM)
How it was run: as §1

[6] = tested on: THRa:RXRa (NR concentration 90 nM, RXRa partner concentration 90 nM)
How it was run: as §1

[7] = tested on: THRa homodimer (NR concentration 90 nM)
How it was run: as §1

[8] = tested on: VDR homodimer (NR concentration 270 nM)
How it was run: as §1

Row | Sequence | PBM binding z-score [1] | PBM binding z-score [2] | PBM binding z-score [3] | PBM binding z-score [4] | PBM binding z-score [5] | PBM binding z-score [6] | PBM binding z-score [7] | PBM binding z-score [8]
1 | CCGTGTAGGTTATGGGGCATTCAGGCAACGGTGA | 1.3 | 0.81 | 0.846 | -0.509 | 0.777 | 0.703 | 0.635 | 0.353
2 | TCTTGTAGATCAGCAGGTCAAGAAAGCTGGCCAA | 2.13 | 2.22 | 1.55 | 0.289 | 2.05 | 1.89 | 0.0646 | 0.194
3 | CAAACTAGGTCATAGGTCAAAGTCGAGCCAACCA | 4.27 | 6.56 | 5.38 | 2.31 | 7.49 | 4.11 | 1.44 | 1.92
4 | CGAACTAGGGCAGAACAGGACAGTGAAGGATGAT | 0.707 | 0.486 | 0.757 | 0.0235 | -0.0297 | 1.58 | -0.495 | -0.0975
5 | CGTCCAAGGTCAGCAGGTCCGTGAAAGCGACGTG | 4.13 | 5.15 | 5.97 | 2.96 | 3.76 | 3.59 | 1.92 | 2.71
6 | CTACCAAGTTGAACAAGGTCGTTGATTACTATTC | 1.75 | 0.927 | 0.929 | 2.12 | 1.15 | 2.77 | 1.57 | 3.58
7 | CCGACTGGGGCAAGGTTTCCATAACGCACAGCCA | 0.28 | 0.112 | 0.326 | -0.561 | -0.0639 | -0.0993 | -0.3 | -0.47
8 | CCAACTGGGGCAGAAAGGTTACCATACCATCCGG | 2.5 | 1.72 | 1.37 | -0.546 | 1.76 | 1.06 | 0.0988 | -0.202
9 | ACAGACAGGTGATGAAGGTAACGCAGGCTATCAT | 0.353 | 0.208 | 0.319 | -0.195 | 0.253 | 0.435 | -0.159 | -0.267
10 | GATACAGCGTCAGCTAGAGGCCAGAGTATGGAAA | -0.524 | -0.0653 | 0.0489 | -0.648 | -0.444 | -0.787 | -0.942 | -0.804
11 | TCTTGTAGATAAAAGGTTAAGAAAGCCGAAGCCT | 1.42 | 1.43 | 0.971 | 1.2 | 2.28 | 1.14 | -0.62 | 0.00564
12 | TAGCCGAGGTCATTGGGCCAGTATAGTACGCATC | 3.98 | 5.93 | 5.86 | 4.42 | 6.61 | 4.01 | 2.77 | 5.01
13 | CGTCCAAGGTCAGGAGGTCAGTGAAAGCGACGTG | 5.53 | 7.05 | 7.08 | 2.75 | 6.98 | 4.05 | 2.68 | 2.82
14 | CCTCGGAGGACAAGAGGAGGTCAGAGCTGCCAGA | 2.96 | 2.87 | 2.83 | 0.0626 | 1.58 | 2.55 | 0.679 | 0.697
15 | CAAACTAGGACACAGAGGTCAAAGTCCGTGCGTA | 4.68 | 5.54 | 5.17 | 2.31 | 6.42 | 4.36 | 2.5 | 5.25
16 | TCTTGTAGATCAATAGAGGTTTAGAAAGTGCGCT | -0.294 | -0.0286 | -0.308 | 0.603 | 0.0167 | 0.294 | -0.767 | 0.0472
17 | AGACTGAGGTTATTAAGATCAGGGAATTGCGGTC | 0.996 | 1.13 | 0.72 | 1.53 | 1.54 | 1.91 | 0.441 | 0.749
18 | CCTCGGAAGACAACAGGAGGTCAGAGCTGCCAGA | 2.77 | 1.94 | 1.99 | -0.3 | 1.69 | 2.04 | 0.668 | 1.28
19 | TCGAGTAGGTTAGGGGGATTCAGAATGGCGTCGA | 0.809 | 0.0898 | 0.376 | 0.668 | 0.485 | 0.871 | 1.01 | 0.42
20 | CCTTACGGGTCACGAGGTTACAGCACGACGAGCG | 4.03 | 6.15 | 5.42 | 1.87 | 7.09 | 4.16 | 1.69 | 1.89
21 | ATATGTAGGTTATCGGGTAATTCAGTTTGCGCAT | 0.9 | 0.94 | 0.821 | 0.617 | 1.05 | 1.29 | 1.26 | 1.3
22 | ACTAGTTGGTCAGCTGAGGTCGCACACAATTCGG | 2.35 | 1.52 | 1.76 | 0.828 | 1.46 | 4.25 | 2.58 | 1.32
23 | GCTTCTAGATCAAGGTTAAGAAAGACTAAGCTAA | 0.106 | 0.25 | 0.347 | 0.0774 | 0.547 | 1.16 | -0.453 | -0.36
24 | GCATATAGGTACTACAAGGTGAAAGTCCGATTGT | 0.507 | 0.382 | 0.475 | 0.291 | 0.615 | 3.49 | 0.882 | 0.179
25 | GGAACGAGGGCAAAGTTGATTGCATCTGTCGACG | 1.13 | 1.89 | 1.34 | 2.7 | 1.76 | 1.36 | -0.0538 | 1.55
26 | AGAACGAGGGCAATGAGTTGGTAGCACGGGTGGC | 0.799 | 0.857 | 1.09 | 1.47 | 0.619 | 0.555 | -0.125 | 1.98
27 | TCGAGTAGGTTACCAATGGGGCATCCAGCTTTCT | 0.918 | 1.39 | 0.452 | -0.00896 | 0.647 | -0.146 | -0.638 | -0.823
28 | AGTCAAAGTTCAGGGCGAGGTAACGTAAAGCACG | 3.56 | 5.13 | 4.99 | 2.95 | 3.15 | 3.64 | 1.28 | 2.15
29 | TCGAGTAAGTTACCAATGGGGCATTCAGCTTTCT | -0.474 | -0.261 | -0.771 | 0.494 | -0.0395 | -0.445 | -0.524 | -0.319
